# Experimental data published in publication PMC7862700, “An all-to-all approach to the identification of sequence-specific readers for epigenetic DNA modifications on cytosine”.
# How the values were obtained:
# Assay in all cases: DAPPL (digital affinity profiling via proximity ligation, sequencing); 10 mM Tris-HCl pH 7.5, 50 mM NaCl, 1 mM DTT, 4% glycerol, room temperature, 30 min; GST-TFs on glutathione beads, 16-mer random dsDNA library, 0.1% formaldehyde crosslink after washing; high values mean tight binding
# FLI1 = target: T1, FLI1 (Homo sapiens, UniProt Q01543 1-452); details: protein: recombinant; tags: N-terminal GST; dsDNA, one strand shown
# T1 sequence: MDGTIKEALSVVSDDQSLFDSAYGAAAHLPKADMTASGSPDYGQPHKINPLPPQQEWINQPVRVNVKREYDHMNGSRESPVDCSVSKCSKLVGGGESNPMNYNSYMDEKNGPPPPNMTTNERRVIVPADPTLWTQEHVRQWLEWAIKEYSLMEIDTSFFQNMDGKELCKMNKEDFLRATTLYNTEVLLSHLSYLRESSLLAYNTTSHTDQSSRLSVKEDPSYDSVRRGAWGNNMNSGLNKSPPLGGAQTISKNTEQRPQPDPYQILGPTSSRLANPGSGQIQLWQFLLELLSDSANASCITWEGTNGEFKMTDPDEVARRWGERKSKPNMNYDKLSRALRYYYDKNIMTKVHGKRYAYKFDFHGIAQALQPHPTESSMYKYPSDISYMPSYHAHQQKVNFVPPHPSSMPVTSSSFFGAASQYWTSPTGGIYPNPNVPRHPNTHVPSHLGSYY
# Outline: (§1)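 A tag-only sample was pooled with DNA-barcoded human transcription factors that had been expressed in yeast as GST fusions and captured on glutathione beads. The pools were incubated for 30 min at room temperature with 200 nmole of a random double-stranded 16-mer DNA library in Tris/NaCl/DTT/glycerol buffer, then washed, crosslinked with 0.1% formaldehyde, proximity-ligated (BsaI/T4 ligase, 1 h, 37 °C), PCR-amplified and sequenced on an Illumina NextSeq500. Binding signal is each hexamer's read frequency for a factor divided by its frequency for the tag-only sample.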
# ELK1 = target: T2, ELK1 (Homo sapiens, UniProt P19419 1-428); details: protein: recombinant; tags: N-terminal GST; dsDNA, one strand shown
# T2 sequence: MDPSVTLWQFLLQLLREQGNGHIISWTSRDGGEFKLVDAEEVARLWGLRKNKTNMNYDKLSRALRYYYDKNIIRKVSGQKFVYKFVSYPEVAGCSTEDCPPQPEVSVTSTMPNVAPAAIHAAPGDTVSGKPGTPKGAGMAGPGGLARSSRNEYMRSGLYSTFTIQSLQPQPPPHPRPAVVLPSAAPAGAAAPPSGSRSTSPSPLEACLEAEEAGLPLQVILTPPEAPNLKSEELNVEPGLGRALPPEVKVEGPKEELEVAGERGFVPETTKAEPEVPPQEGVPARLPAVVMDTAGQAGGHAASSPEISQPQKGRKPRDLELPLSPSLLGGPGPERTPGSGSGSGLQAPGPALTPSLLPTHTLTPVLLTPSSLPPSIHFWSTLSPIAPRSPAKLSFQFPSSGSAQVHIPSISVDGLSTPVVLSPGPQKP
# Outline: as §1
# GABPA = target: T3, GABPA (Homo sapiens, UniProt Q06546 1-454); details: protein: recombinant; tags: N-terminal GST; dsDNA, one strand shown
# T3 sequence: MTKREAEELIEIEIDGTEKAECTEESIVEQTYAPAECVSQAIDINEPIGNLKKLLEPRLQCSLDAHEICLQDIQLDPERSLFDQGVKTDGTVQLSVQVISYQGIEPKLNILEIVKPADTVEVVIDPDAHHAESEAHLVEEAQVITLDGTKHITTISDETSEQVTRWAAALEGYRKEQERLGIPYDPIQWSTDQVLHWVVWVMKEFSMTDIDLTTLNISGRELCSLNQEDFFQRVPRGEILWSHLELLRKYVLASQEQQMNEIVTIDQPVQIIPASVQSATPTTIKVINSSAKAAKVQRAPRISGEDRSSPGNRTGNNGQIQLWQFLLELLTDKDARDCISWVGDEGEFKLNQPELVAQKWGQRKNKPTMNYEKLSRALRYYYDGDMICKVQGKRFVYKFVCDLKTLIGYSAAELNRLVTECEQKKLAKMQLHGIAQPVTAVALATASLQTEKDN
# Outline: as §1
# ERG = target: T4, ERG (Homo sapiens, UniProt P11308 1-479); details: protein: recombinant; tags: N-terminal GST; dsDNA, one strand shown
# T4 sequence: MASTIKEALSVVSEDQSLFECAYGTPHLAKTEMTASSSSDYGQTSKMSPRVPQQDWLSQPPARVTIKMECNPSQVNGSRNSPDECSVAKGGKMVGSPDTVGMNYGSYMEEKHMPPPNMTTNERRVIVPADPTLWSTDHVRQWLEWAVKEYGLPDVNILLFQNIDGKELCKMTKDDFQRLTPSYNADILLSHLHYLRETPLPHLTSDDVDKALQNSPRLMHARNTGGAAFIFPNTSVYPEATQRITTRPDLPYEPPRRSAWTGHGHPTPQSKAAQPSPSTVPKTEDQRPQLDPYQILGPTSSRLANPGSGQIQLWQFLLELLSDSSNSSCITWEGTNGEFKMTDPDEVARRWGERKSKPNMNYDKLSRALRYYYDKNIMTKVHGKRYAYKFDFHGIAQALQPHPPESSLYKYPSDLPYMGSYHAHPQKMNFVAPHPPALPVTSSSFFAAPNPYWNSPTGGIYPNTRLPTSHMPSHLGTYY
# Outline: as §1
# ELF1 = ELF1 (Homo sapiens, UniProt P32519 1-619); details: protein: recombinant; tags: N-terminal GST; dsDNA, one strand shown
# Outline: as §1
# EHF = target: T5, EHF (Homo sapiens, UniProt Q9NZC4 1-300); details: protein: recombinant; tags: N-terminal GST; dsDNA, one strand shown
# T5 sequence: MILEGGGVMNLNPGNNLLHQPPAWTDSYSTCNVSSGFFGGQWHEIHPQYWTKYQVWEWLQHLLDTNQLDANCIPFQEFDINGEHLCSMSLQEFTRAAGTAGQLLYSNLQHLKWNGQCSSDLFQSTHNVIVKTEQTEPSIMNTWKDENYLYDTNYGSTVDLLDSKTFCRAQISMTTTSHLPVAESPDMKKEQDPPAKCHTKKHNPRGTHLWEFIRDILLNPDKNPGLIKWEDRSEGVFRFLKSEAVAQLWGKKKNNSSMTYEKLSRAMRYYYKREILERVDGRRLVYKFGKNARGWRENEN
# Outline: as §1
# SPI1 = SPI1 (Homo sapiens, UniProt P17947 1-270); details: protein: recombinant; tags: N-terminal GST; dsDNA, one strand shown
# Outline: as §1
# SPIB = SPIB (Homo sapiens, UniProt Q01892 1-262); details: protein: recombinant; tags: N-terminal GST; dsDNA, one strand shown
# Outline: as §1
# ELK3 = target: T6, ELK3 (Homo sapiens, UniProt P41970 1-407); details: protein: recombinant; tags: N-terminal GST; dsDNA, one strand shown
# T6 sequence: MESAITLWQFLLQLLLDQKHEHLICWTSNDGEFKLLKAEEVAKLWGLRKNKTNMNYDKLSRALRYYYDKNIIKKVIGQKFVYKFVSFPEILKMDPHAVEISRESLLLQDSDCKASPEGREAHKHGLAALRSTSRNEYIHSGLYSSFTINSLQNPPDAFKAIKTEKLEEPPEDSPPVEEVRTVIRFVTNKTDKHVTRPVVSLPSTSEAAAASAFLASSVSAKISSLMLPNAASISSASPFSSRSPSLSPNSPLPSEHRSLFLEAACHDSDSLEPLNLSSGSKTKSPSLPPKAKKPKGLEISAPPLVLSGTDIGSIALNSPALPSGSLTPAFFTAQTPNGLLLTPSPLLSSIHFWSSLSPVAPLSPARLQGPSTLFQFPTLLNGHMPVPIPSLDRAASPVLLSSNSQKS
# Outline: as §1
# FEV = target: T7, FEV (Homo sapiens, UniProt Q99581 1-238); details: protein: recombinant; tags: N-terminal GST; dsDNA, one strand shown
# T7 sequence: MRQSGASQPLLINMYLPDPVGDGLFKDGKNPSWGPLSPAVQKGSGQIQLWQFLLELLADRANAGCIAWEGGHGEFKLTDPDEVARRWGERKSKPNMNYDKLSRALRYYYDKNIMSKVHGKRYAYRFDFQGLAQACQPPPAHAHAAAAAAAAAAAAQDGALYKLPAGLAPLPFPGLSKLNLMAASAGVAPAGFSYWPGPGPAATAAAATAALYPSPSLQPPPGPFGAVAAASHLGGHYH
# Outline: as §1
# ETV5 = ETV5 (Homo sapiens, UniProt P41161 1-510); details: protein: recombinant; tags: N-terminal GST; dsDNA, one strand shown
# Outline: as §1
# HSF1 = HSF1 (Homo sapiens, UniProt Q00613 1-529); details: protein: recombinant; tags: N-terminal GST; chain copies: 3; dsDNA, one strand shown
# Outline: as §1
# SPIC = target: T8, SPIC (Homo sapiens, UniProt Q8N5J4 1-248); details: protein: recombinant; tags: N-terminal GST; dsDNA, one strand shown
# T8 sequence: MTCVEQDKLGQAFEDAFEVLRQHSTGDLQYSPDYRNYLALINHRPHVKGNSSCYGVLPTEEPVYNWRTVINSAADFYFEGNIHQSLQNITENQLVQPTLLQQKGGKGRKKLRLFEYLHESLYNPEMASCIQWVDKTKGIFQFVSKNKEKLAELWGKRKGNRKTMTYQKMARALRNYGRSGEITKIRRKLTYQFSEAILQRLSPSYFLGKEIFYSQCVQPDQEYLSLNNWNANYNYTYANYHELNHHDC
# Outline: as §1
# ELF4 = ELF4 (Homo sapiens, UniProt Q99607 1-663); details: protein: recombinant; tags: N-terminal GST; dsDNA, one strand shown
# Outline: as §1
# ELK4 = target: T9, ELK4 (Homo sapiens, UniProt P28324-2 1-405); details: protein: recombinant; tags: N-terminal GST; dsDNA, one strand shown
# T9 sequence: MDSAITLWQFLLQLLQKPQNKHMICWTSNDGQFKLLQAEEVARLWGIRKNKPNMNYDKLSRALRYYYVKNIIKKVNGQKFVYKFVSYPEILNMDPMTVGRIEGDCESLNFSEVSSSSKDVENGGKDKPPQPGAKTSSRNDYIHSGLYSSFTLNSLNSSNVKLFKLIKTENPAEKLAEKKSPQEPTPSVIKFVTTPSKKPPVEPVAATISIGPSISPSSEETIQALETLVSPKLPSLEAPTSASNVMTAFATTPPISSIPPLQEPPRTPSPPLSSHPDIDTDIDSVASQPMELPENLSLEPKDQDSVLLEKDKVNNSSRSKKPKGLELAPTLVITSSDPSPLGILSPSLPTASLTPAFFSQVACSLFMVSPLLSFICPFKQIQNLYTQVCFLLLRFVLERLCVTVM
# Outline: as §1
# ETV2 = target: T10, ETV2 (Homo sapiens, UniProt O00321 1-342); details: protein: recombinant; tags: N-terminal GST; dsDNA, one strand shown
# T10 sequence: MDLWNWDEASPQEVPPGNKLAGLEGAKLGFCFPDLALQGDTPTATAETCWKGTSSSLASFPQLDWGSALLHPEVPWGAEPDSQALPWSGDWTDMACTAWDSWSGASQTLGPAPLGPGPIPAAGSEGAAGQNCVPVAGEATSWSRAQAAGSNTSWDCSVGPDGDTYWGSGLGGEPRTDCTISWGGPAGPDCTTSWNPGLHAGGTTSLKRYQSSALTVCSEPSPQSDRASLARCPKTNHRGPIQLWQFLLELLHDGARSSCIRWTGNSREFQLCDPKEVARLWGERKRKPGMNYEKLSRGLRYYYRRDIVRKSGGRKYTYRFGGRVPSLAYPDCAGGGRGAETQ
# Outline: as §1
# ELF3 = target: T11, ELF3 (Homo sapiens, UniProt P78545 1-371); details: protein: recombinant; tags: N-terminal GST; dsDNA, one strand shown
# T11 sequence: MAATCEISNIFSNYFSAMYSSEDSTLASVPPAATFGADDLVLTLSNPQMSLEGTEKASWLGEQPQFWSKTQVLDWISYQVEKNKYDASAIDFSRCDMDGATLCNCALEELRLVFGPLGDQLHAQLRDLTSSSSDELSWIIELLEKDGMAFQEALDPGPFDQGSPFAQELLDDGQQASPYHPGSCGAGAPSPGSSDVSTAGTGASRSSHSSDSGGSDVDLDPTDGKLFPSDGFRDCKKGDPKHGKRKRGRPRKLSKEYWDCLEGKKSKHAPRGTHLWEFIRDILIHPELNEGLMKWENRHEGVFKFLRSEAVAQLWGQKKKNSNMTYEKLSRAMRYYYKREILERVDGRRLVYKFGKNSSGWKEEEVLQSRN
# Outline: as §1
# CRX = CRX (Homo sapiens, UniProt O43186 1-299); details: protein: recombinant; tags: N-terminal GST; dsDNA, one strand shown
# Outline: as §1
# ETV1 = ETV1 (Homo sapiens, UniProt P50549 1-477); details: protein: recombinant; tags: N-terminal GST; dsDNA, one strand shown
# Outline: as §1
# Sequence of CRX (O43186 whole entry): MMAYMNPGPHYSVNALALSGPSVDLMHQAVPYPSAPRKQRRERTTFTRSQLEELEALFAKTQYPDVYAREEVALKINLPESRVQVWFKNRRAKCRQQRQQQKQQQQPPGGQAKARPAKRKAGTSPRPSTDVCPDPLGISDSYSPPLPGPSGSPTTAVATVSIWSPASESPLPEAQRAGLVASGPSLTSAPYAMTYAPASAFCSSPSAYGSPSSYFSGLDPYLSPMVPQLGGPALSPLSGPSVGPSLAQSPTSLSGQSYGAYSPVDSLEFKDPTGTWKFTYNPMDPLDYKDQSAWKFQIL
# Sequence of ELF4 (Q99607 whole entry): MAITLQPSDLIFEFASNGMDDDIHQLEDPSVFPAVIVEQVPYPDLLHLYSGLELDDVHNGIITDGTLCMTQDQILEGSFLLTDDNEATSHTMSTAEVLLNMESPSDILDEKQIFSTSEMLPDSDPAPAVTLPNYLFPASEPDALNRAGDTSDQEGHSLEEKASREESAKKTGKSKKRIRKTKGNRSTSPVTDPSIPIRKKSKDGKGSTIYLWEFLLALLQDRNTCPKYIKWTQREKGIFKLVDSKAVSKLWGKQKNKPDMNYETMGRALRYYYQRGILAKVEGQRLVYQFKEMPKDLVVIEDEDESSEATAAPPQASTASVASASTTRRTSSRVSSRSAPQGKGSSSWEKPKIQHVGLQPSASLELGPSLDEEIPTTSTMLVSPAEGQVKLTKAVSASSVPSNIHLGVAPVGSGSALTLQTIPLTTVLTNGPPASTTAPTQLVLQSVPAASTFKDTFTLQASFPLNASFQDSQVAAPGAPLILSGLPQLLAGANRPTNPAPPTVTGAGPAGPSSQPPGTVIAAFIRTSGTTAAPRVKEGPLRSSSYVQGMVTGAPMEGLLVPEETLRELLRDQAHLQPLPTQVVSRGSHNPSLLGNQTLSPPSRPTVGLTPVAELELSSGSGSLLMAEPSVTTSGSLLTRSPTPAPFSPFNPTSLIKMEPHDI
# Sequence of ETV1 (P50549 whole entry): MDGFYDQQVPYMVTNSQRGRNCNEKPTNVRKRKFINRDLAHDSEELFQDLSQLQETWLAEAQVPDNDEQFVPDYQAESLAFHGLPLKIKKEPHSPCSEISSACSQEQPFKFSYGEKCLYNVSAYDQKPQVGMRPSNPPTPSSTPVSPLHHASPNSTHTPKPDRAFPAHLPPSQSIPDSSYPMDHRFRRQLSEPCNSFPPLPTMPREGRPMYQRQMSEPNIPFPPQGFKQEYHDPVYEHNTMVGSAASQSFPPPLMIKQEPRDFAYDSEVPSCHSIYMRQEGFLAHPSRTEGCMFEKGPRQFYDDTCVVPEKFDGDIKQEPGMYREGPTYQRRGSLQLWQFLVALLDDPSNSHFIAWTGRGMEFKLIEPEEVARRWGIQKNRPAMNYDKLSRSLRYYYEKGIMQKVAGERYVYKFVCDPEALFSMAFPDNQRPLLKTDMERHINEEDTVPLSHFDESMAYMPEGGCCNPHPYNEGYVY
# Sequence of HSF1 (Q00613 whole entry): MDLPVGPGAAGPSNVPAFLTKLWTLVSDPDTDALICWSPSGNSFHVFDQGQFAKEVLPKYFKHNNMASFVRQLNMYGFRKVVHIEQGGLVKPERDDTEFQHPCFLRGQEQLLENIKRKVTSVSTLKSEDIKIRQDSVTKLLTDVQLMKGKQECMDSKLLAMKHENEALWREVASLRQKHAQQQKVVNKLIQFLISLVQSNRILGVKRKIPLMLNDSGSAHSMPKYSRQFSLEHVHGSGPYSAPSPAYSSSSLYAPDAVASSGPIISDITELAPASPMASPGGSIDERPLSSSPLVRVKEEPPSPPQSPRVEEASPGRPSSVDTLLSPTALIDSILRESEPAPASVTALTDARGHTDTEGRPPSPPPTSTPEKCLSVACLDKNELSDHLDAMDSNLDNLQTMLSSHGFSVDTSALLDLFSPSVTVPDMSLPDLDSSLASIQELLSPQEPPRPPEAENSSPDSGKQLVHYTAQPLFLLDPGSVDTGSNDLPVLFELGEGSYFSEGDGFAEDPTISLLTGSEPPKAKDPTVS
# Sequence of ELF1 (P32519 whole entry): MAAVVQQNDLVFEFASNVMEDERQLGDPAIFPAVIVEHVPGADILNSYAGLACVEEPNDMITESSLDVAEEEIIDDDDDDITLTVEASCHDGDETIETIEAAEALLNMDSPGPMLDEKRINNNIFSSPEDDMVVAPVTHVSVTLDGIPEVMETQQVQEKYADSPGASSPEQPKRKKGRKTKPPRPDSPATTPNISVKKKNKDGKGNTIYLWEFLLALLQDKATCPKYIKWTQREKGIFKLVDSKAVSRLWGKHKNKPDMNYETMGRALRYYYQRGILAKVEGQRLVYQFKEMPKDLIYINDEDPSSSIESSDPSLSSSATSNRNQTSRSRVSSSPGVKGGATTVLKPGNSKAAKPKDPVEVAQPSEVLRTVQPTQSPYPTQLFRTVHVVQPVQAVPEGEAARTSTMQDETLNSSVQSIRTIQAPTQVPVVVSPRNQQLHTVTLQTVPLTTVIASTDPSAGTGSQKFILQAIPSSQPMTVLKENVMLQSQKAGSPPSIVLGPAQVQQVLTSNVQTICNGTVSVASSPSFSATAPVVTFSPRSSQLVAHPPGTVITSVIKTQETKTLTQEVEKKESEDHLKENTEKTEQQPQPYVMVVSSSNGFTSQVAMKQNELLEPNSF
# Sequence of SPIB (Q01892 whole entry): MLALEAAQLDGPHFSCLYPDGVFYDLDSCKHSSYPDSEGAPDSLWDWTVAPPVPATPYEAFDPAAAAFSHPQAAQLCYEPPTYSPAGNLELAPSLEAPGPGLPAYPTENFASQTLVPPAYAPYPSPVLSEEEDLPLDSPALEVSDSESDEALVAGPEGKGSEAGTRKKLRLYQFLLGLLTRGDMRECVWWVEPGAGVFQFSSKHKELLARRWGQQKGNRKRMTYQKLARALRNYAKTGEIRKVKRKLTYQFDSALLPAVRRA
# Sequence of ETV5 (P41161 whole entry): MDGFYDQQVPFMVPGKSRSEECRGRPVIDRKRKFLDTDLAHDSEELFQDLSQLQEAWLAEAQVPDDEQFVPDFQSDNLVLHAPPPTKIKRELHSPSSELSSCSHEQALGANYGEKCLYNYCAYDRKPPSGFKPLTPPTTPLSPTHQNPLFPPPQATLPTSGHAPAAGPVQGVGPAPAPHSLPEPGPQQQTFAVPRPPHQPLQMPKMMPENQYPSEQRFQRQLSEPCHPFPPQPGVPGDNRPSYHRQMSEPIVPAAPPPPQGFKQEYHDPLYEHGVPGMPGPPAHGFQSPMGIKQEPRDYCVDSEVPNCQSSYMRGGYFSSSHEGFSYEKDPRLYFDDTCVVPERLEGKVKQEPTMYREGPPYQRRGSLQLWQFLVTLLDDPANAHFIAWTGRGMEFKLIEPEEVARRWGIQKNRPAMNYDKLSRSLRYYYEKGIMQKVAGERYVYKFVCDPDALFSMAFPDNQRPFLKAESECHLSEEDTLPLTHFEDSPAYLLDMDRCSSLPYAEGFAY
sequence,measurement,setting,value
GTGCTT,binding signal,FLI1,"1.21 fold enrichment (6-mer frequency, TF over GST control)"
same,binding signal,ELK1,"1.36 fold enrichment (6-mer frequency, TF over GST control)"
same,binding signal,GABPA,"1.3 fold enrichment (6-mer frequency, TF over GST control)"
same,binding signal,ERG,"1.38 fold enrichment (6-mer frequency, TF over GST control)"
same,binding signal,ELF1,"1.2 fold enrichment (6-mer frequency, TF over GST control)"
same,binding signal,EHF,"1.24 fold enrichment (6-mer frequency, TF over GST control)"
same,binding signal,SPI1,"1.33 fold enrichment (6-mer frequency, TF over GST control)"
same,binding signal,SPIB,"1.24 fold enrichment (6-mer frequency, TF over GST control)"
same,binding signal,ELK3,"1.4 fold enrichment (6-mer frequency, TF over GST control)"
same,binding signal,FEV,"1.25 fold enrichment (6-mer frequency, TF over GST control)"
same,binding signal,ETV5,"1.19 fold enrichment (6-mer frequency, TF over GST control)"
same,binding signal,HSF1,"1.05 fold enrichment (6-mer frequency, TF over GST control)"
same,binding signal,SPIC,"1.46 fold enrichment (6-mer frequency, TF over GST control)"
same,binding signal,ELF4,"1.27 fold enrichment (6-mer frequency, TF over GST control)"
same,binding signal,ELK4,"1.1 fold enrichment (6-mer frequency, TF over GST control)"
same,binding signal,ETV2,"1.41 fold enrichment (6-mer frequency, TF over GST control)"
same,binding signal,ELF3,"1.14 fold enrichment (6-mer frequency, TF over GST control)"
same,binding signal,CRX,"1.14 fold enrichment (6-mer frequency, TF over GST control)"
same,binding signal,ETV1,"1.16 fold enrichment (6-mer frequency, TF over GST control)"
